The results in this text go back to the supplement of paper PMC3842684.

The subject of this test is P. falciparum NF54-pfs16-GFP late (IV-V) stage gametocytes. Briefly: relative % inhibition of viable gametocyte number; higher = more gametocytocidal. As to conditions: 0.5 µM; stage: late (IV-V) gametocyte; incubation 72 h. The essentials: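 Relative inhibition was normalised to in-plate vehicle and positive-control wells, with viable gametocytes defined on confocal images as elongated GFP objects whose MitoTracker Red signal exceeded a cut-off. NF54 pfs16-GFP gametocytes, magnet-isolated at early (I/IIa, day 2) or late (day 8) stage, were plated at 10% parasitaemia, 0.1% haematocrit with compound at 5 or 0.5 µM. Plates were incubated 72 h at 37°C, 5% CO2, 5% O2, then stained overnight.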
With `CC1CCN(Cc2c(O)ccc3cc(-c4nc5ccccc5s4)c(=O)oc23)CC1`, the relative % inhibition came to 18.2%.

On to `FC(F)(F)c1ccc(Nc2nnnc3ccccc23)cc1`, for which the relative % inhibition came out at 25%.

With `CC(C)OCc1cc(CN2CCN(c3cccc(Cl)c3)CC2)c(O)c2ncccc12`, the relative % inhibition was found to be 8.7%.

On to `Nc1ccn(C2O[C@H](CO)[C@@H](O)[C@H]2O)c(=O)n1` (stereo partly drawn), for which the relative % inhibition worked out at 8.91%.

Turning to `COc1ccccc1CNC(=O)CCn1c(=O)[nH]c2ccsc2c1=O`, the relative % inhibition is -0.5%.

For `C=C(C)CCC(C)N1CCC(N2CCC(C(=O)NCCc3ccccc3)CC2)CC1` (stereo not drawn), the relative % inhibition is -12.5%.

Regarding `OC(CNCc1ccccc1)Cn1c2ccccc2c2ccccc21` (stereo not drawn), the relative % inhibition came out at 21.5%.

As for `CCOc1cc(Br)c(C(C)NC(=O)c2cccc(OC)c2)cc1OCC` (stereo not drawn), the relative % inhibition came to 11.2%.

Take `COc1nc(Nc2ccc(C(C)C)cc2)nc(OC)n1`: the relative % inhibition was -0.358%.

For the molecule `Cc1ccc(OCCCCCCNCCO)c(C)c1`, the relative % inhibition was -16.2%.

As for `COc1ccc(-c2nonc2NC(=O)c2cccc(Cl)c2)cc1OC`, the relative % inhibition is -17.2%.

`CCOC(=O)c1cnc2ccc(OC)cc2c1Nc1ccc(N2CCN(C)CC2)cc1`: the relative % inhibition turned out to be 11.9%.

With `O=C(CCc1ccccc1)c1ccccc1OCC(O)CN1CCCCC1` (stereo not drawn), the relative % inhibition was 15%.

For the molecule `CC(C)CNC(=O)c1c(N)n(CCc2ccccc2F)c2nc3ccccc3nc12`, the relative % inhibition was 3.01%.

As for `CCOC(=O)c1ccc2nc(-c3ccccc3)cc(O)c2c1`, the relative % inhibition was found to be 50.6%.

`Clc1ccc2[nH]c3c(NCCCN4CCOCC4)ncnc3c2c1`: the relative % inhibition was found to be 12.4%.

`CCC(O)c1ccc(Br)cc1NC(=O)c1cccc(Cl)c1` (stereo not drawn): the relative % inhibition was found to be 12%.

With `CC(C)(C)CC(C)(C)NCC(O)COc1ccc2c(c1)CCC2` (stereo not drawn), the relative % inhibition came out at 17.6%.

Consider `Cc1ccc(-c2nc3ccccc3o2)cc1NCc1cc(Cc2ccccc2)ccc1O`, for which the relative % inhibition is 13.4%.

With `Cn1c(C(=O)c2cccc3ccccc23)nc2ccccc21`, the relative % inhibition turned out to be 9.04%.

Consider `O=c1nc(C=Cc2ccc(Br)cc2)oc2ccccc12`, for which the relative % inhibition was found to be 4.47%.

As for `Brc1ccc(Nc2nc3ccccc3nc2Nc2ccc(Br)cc2)cc1`, the relative % inhibition was 55.2%.

Take `O=C(CCl)NCCOc1ccc(Cl)cc1Cl`: the relative % inhibition is 8.06%.

Regarding `CCOc1c(Cl)cc(CNCC(O)c2ccccc2)cc1OC` (stereo not drawn), the relative % inhibition was 36.5%.

Consider `O=C(NC(c1ccccc1)c1ccc2cccnc2c1O)c1ccccc1` (stereo not drawn), for which the relative % inhibition was found to be 35.8%.

With `Cc1ccc2cc3c(N)c4c(C)ccc(C)c4nc3nc2c1`, the relative % inhibition was found to be 8.68%.

For `CCOc1ccc(-c2nonc2NC(=O)c2cccc(C)c2)cc1OCC`, the relative % inhibition was 27.6%.

As to `Cn1c(=O)c2cc(C(=O)NCCCN3CCCCCC3)sc2c2ccccc21`, the relative % inhibition is -1.01%.

As for `Cc1ccc(-c2cc3c(nn2)-c2ccccc2C3=O)cc1`, the relative % inhibition turned out to be 102%.

Take `CCCN(CCC)CC(O)COc1ccccc1C(=O)Nc1ccccc1` (stereo not drawn): the relative % inhibition amounted to 34.9%.

On to `CCOc1ccc(C=Cc2nc(=O)c3ccccc3o2)cc1`, for which the relative % inhibition was found to be 22.3%.

With `Cc1ccccc1OCCSc1nc2ccc(NC(=O)c3ccccc3)cc2s1`, the relative % inhibition stood at 2.82%.

Consider `CCOc1cc(Cl)c(C(C)NC(=O)c2ccccc2)cc1OCC` (stereo not drawn), for which the relative % inhibition was 8.2%.

Take `CCCCCCc1cc2cc(-c3csc(C=Cc4ccccc4)n3)c(=O)oc2cc1O`: the relative % inhibition was determined as 31.2%.

Consider `Clc1ccc2c(N3CCCC3)ccnc2c1`, for which the relative % inhibition is 11.2%.

Take `COc1cccc(C=Cc2nc(=O)c3ccccc3o2)c1OC`: the relative % inhibition is 50.6%.

With `Cc1cc(NC(=O)c2ccc(-c3ccccc3)cc2)no1`, the relative % inhibition was 13.3%.

`CCc1c(C)c(=N)c2ccccc2n1C`: the relative % inhibition was -17.1%.
